The record followed here is the supplement of paper PMC13380429.

A number with no mark means an inactive call.

This assay has as its system Vero E6 infected with SARS-CoV-2. Briefly: SARS-CoV-2 infection rate relative to infected DMSO; higher = more infection, active = 60 or less. As to conditions: 24 h.
In the case of `Oc1c(I)cc(Cl)c2cccnc12` [clioquinol] (10 µM), the SARS-CoV-2 infection rate is 90%.
Under `O=C(/C=C/c1ccccc1)NCCO` [brolitene] (10 µM) stands 93.5%; under `CC(C)(C)NC[C@H](O)COc1cccc2c1CCCC2=O` [levobunolol] (10 µM), 108%.
Under `O=C1NC(=O)[C@@]2(CCOc3ccc(F)cc32)N1` [sorbinil] (10 µM) stands 98%; under `O=C(O)C(O)Cc1ccc(O)c(O)c1` (centres undefined) [sodium-danshensu] (10 µM), 106%.
The same measure for `COCC1(CO)C(=O)C2CCN1CC2` (centres undefined) (10 µM): 80.5%; for `CCCS(=O)(=O)Nc1ccc(F)c(C(=O)c2c[nH]c3ncc(-c4ccc(Cl)cc4)cc23)c1F` [vemurafenib] (10 µM): 85.5%; for `CC[N+](CC)(CCNC(=O)C(=O)NCC[N+](CC)(CC)Cc1ccccc1Cl)Cc1ccccc1Cl` [ambenonium] (10 µM): 106%.
Consider `CCN(CC)CC1CCCCN1CC(=O)N1c2ccccc2C(=O)Nc2cccnc21` (centres undefined) [otenzepad] (10 µM), for which the SARS-CoV-2 infection rate was 94.5%.
Under `COC(=O)[C@@H](N)CS` [mecysteine] (10 µM) stands 112%.
Under `Nc1c(CC(=O)O)cccc1C(=O)c1ccccc1` [amfenac] (10 µM) stands 104%.
The same measure for `CCN1C(=O)NC(c2ccccc2)C1=O` (centres undefined) [ethotoin] (10 µM): 97%; for `CC1(N2CCC(n3c([C@@H]4CCCNC4)nc4ccccc43)CC2)CCCCCCC1` (10 µM): 22% (active).
In the case of `CC(=O)[C@@]1(O)CC[C@H]2[C@@H]3C=C(Cl)C4=CC(=O)[C@@H]5C[C@@H]5[C@]4(C)[C@H]3CC[C@@]21C` (10 µM), the SARS-CoV-2 infection rate was 109%.
The same measure for `CCN(CC)CC1CCN(c2ncc3ncnc(Nc4ccc(F)c(Cl)c4)c3n2)CC1` (10 µM): 112%.
Under `C=C1C(=O)O[C@@H]2C[C@@]3(C)CCC[C@H](C)C3=C[C@H]12` [alantolactone] (10 µM) stands 32% (active); under `CCOc1nc2c(N)ncnc2n1CC` (10 µM), 88%.
The same measure for `CCCCNC(=O)NS(=O)(=O)c1ccc(C)cc1` [tolbutamide] (10 µM): 96.5%; for `CC(C)N(CCNC(=O)CN1CCCC1=O)C(C)C` [pramiracetam] (10 µM): 115%; for `CC(=O)CC(c1ccccc1)c1c(O)c2ccccc2oc1=O` (centres undefined) [warfarin] (10 µM): 106%.
Consider `COc1ccc(/C=C\c2cc(OC)c(OC)c(OC)c2)cc1O` [combretastatin-A-4] (10 µM), for which the SARS-CoV-2 infection rate is 98.5%.
As to `CN1CCN(Cc2ccc(Nc3ncc(Cl)c(Nc4ccccc4S(=O)(=O)N(C)C)n3)cc2)CC1` (10 µM), the SARS-CoV-2 infection rate is 120%.
Under `CCN1CCCC1CNC(=O)c1cc(S(=O)(=O)CC)c(N)cc1OC` (centres undefined) [amisulpride] (10 µM) stands 105%.
`O=C(O)CCCN1C(=O)c2cccc3cccc(c23)C1=O` [isodibut] (10 µM): the SARS-CoV-2 infection rate is 104%.
On to `CS(=O)(=O)n1cc2c(n1)CN([C@H]1CO[C@H](c3cc(F)ccc3F)[C@@H](N)C1)C2` [omarigliptin] (10 µM), for which the SARS-CoV-2 infection rate is 107%.
Under `OCCN1CCN(CCCN2c3ccccc3Sc3ccc(C(F)(F)F)cc32)CC1` [fluphenazine] (0.833333 µM) stands 116%; under `Cc1cc(OCc2nnc(SC3CCCC3)n2-c2cccnc2)ccc1-c1ccc(S(C)(=O)=O)cc1` (0.833333 µM), 100%; under `CC[C@@H]1/C=C(\C)C[C@H](C)C[C@H](OC)[C@H]2O[C@@](O)(C(=O)C(=O)N3CCCC[C@H]3C(=O)O[C@H](/C(C)=C/[C@@H]3CC[C@@H](O)[C@H](OC)C3)[C@H](C)[C@@H](O)CC1=O)[C@H](C)C[C@@H]2OC` [ascomycin] (10 µM), 100%.
On to `CC1(C)O[C@@H]2C[C@H]3[C@@H]4CCC5=CC(=O)C=C[C@]5(C)[C@H]4[C@@H](O)C[C@]3(C)[C@]2(C(=O)CO)O1` [desonide] (10 µM), for which the SARS-CoV-2 infection rate was 107%.
Under `N#CN=C(NCCCCCCOc1ccc(Cl)cc1)Nc1ccncc1` (10 µM) stands 96.5%; under `CC(C)OC(=O)CNC(=O)[C@H](CS)NC(=O)CC[C@H](N)C(=O)O` [glutathione-monoisopropyl-ester] (10 µM), 101%.
The same measure for `S=C(NC1CCCCC1)N1CCC(c2cnc[nH]2)CC1` [thioperamide] (10 µM): 96.5%; for `O=C1[C@H](Cc2ccc(O)cc2)N2C(=O)CCN(C(=O)NCc3ccccc3)[C@H]2CN1Cc1cccc2ccccc12` (10 µM): 93%.
The same measure for `O=C1O[C@H]([C@@H](O)CO)C(O)=C1O` (10 µM): 111%; for `C[C@]12CC[C@@H]3c4ccc(OC(=O)c5ccccc5)cc4CC[C@H]3[C@@H]1CC[C@@H]2O` [estradiol-benzoate] (10 µM): 111%.
Regarding `COCCN1CCC(C(=O)NO)(S(=O)(=O)c2ccc(Oc3ccc(OC(F)(F)F)cc3)cc2)CC1` (10 µM), the SARS-CoV-2 infection rate was 110%.
Under `Cc1ncc(CO)c(C=O)c1O` [pyridoxal] (10 µM) stands 109%; under `O=C(Nc1cnn2ccc(N3CCC[C@@H]3c3cc(F)ccc3F)nc12)N1CC[C@H](O)C1` [larotrectinib] (10 µM), 122%; under `CNC(=O)O[C@H]1COc2ccc(N3CCN(C4COC4)CC3)cc2[C@@H]1NC(=O)c1ccc(F)cc1` (10 µM), 95.5%.
